The whole screen tested about 360,000 compounds, of which about 7,500 (2.1%) were called active. About 8% were inconclusive and are not listed. Shown is part of a subset that was picked to be rich in actives. Where a call stands in place of a potency, no number is given. More than one record can exist for a structure, and the calls need not agree. Unmarked numbers belong to inactive results. The call rests on the fitted dose curve; in most records, active means well fitted cell-killing curve with a large enough effect; inconclusive means small, poorly fitted or top-dose-only effect, or effect the other way, or another doubt; inactive means no such curve, though single readings can be large or run the other way.
Assay: qHTS for induction of synthetic lethality in tumor cells producing 2HG: qHTS for the HT-1080-IDH1KD cell line
Conditions: HT-1080 IDH1 knockdown viability, ATP luminescence, 48 h; series mostly up to 46.1 µM
How it was run: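 CellTiter-Glo luminescence after 48 h compound exposure at 37 degrees C of IDH1-knockdown HT-1080 cells in 5% FBS RPMI. %Activity scaled between DMSO wells and cell-free media wells, with curves fitted and assigned curve classes.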
Potency means the concentration at half of the fitted maximal effect.

Row | Compound | Potency | activity, negative = toxicity
1 | O=C(NCc1ccccc1Cl)c1csc([C@@H]2O[C@H](CO)[C@@H](O)[C@H]2O)n1 | inactive | –
2 | COc1cccc(/C=C/c2ccc3ccccc3n2)c1OC(C)=O | 11.6 µM (active) | –
3 | O=C(Nc1cc(Br)ccc1F)c1nc[nH]c1C(=O)NCc1ccccc1 | inactive | –
4 | COc1ccccc1Cc1c(-c2ccc(Cl)cc2)nc2c3ccccc3ccn12 | inactive | –
5 | Cc1ccn2c(-c3csc(Nc4ccc(C(=O)O)cc4)n3)c(C)nc2c1 | inactive | –
6 | COc1ccc(CN2CCC(C)(Oc3cccc(F)c3)C2)c2ccccc12 (stereo not drawn) | inactive | –
7 | CC1(C(=O)NCc2ccccc2)CN(S(C)(=O)=O)CC(=O)N1CC(F)(F)F (stereo not drawn) | inactive | –
8 | O=C(NCCOc1ccccc1Cl)C(=O)Nc1ccccc1 | inactive | –
9 | CC1=C(C(=O)N2CCOCC2)CC(CC(=O)NCc2ccco2)C(=O)N1Cc1ccc(F)cc1 (stereo not drawn) | inactive | –
10 | CC1C(=O)N(Cc2cn(Cc3ccco3)nn2)CCS(=O)(=O)N1Cc1ccc(-c2cccc(CO)c2)cc1 (stereo not drawn) | inactive | –
11 | CCCc1cc(=O)[nH]c(SCC(=O)c2cc(C)n(CCC)c2C)n1 | – | 2.35% [at 9.24 µM]
12 | O=c1cc(-c2ccccc2)[nH]c2cc(F)ccc12 | 4.11 µM (active) | –
13 | O=C(/C=C/[C@H]1O[C@@H](n2ccc(=O)[nH]c2=O)[C@H](O)[C@@H]1O)NCc1ccccn1 | inactive | –
14 | COc1c(C)cc(C(O)c2ncc(-c3cccc(C(F)(F)F)c3)[nH]2)cc1C (stereo not drawn) | inactive | –
15 | c1cc(-c2ccc3[nH]ccc3c2)n2ccnc2c1 | inactive | –
16 | CCC(C)Sc1nc2c(c(=O)[nH]c(=O)n2C)n1CC(O)COc1cccc2ccccc12 (stereo not drawn) | inactive | –
17 | CCn1cc(CN2CCC(C(=O)Nc3cccc(-c4cccc(Cl)c4)c3)CC2)c(C)n1 | 20.6 µM (active) | –
18 | CCOc1ccc(NS(=O)(=O)c2ccc(C(=O)NCC3CCCO3)cc2)cc1 (stereo not drawn) | inactive | –
19 | Cn1cc([N+](=O)[O-])c(C(=O)Nc2ccc3c(c2)OCCO3)n1 | 11.2 µM (active) | –
20 | C[C@H]1CN([C@@H](C)CO)C(=O)CCCn2cc(nn2)CO[C@@H]1CN(C)S(=O)(=O)c1ccc(-c2ccccc2)cc1 | inactive | –
21 | Cc1cc(C)nc(SCC(=O)N(C)C)n1 | inactive | –
22 | CCC(C)C(CO)NC(=O)/C=C/[C@H]1O[C@@H](n2cnc3c(NC(=O)c4ccccc4)ncnc32)[C@H](O)[C@@H]1O (stereo partly drawn) | inactive | –
23 | CN(Cc1ccccc1)C(=O)CCC1CCN(C(=O)c2ccco2)CC1 | inactive | –
24 | Cc1cc(C)nc(Nc2n[nH]c(-c3ccccc3N)n2)n1 | 32.6 µM (active) | –
25 | Cc1nc(N=C(N)N)nc2c(C)cccc12 | 32.6 µM (active) | –

Row | Compound | Potency | activity, negative = toxicity
26 | CCN1CCC(O)(/C=C/c2ccc(C)cc2)C(C(=O)/C=C/c2ccc(C)cc2)C1 (stereo not drawn) | 11.6 µM (active) | –
27 | CC1C(=O)Nc2ccccc2N1C(=O)c1c(F)cccc1F (stereo not drawn) | inactive | –
28 | CC(Nc1nc(C(F)(F)F)nc2ccccc12)c1cccs1 (stereo not drawn) | 16.4 µM (active) | –
29 | C[C@@H]1CN([C@H](C)CO)C(=O)c2cc(-c3ccc(F)cc3)cnc2O[C@H]1CN(C)C(=O)c1ccc(F)cc1 | inactive | –
30 | CCOc1ccc(CCN2C(=O)C(=O)N([C@@H](Cc3ccc(O)cc3)CN3CCC[C@H]3CN3C(=O)C(=O)NC[C@@H]3CC(C)C)C[C@@H]2Cc2ccccc2)cc1 | inactive | –
31 | CC(C)(C)N1C(=O)c2c(C(=O)OCc3ccccc3)[nH]c(-c3ccccc3)c2C1=O | inactive | –
32 | CC(C)(C(=O)N1CCC1(C)C(=O)NS(=O)(=O)c1ccc(Br)cc1)c1ccccc1 (stereo not drawn) | inactive | –
33 | N#Cc1ccc(-c2ccc3nccn3c2)cc1 | inactive | –
34 | Cc1ccc(-c2nn(-c3ccccc3)cc2C(=O)Nc2cccc(S(=O)(=O)N3CCOCC3)c2)cc1 | inactive | –
35 | COc1cccc(NC(=O)C2(C)CCN2Cc2ccccc2Cl)c1 (stereo not drawn) | inactive | –
36 | COc1ccc(C2CC(c3ccccc3)=NN2C(=O)COC(=O)COc2ccccc2)cc1 (stereo not drawn) | inactive | –
37 | CCOCc1nnc(NC(=O)CSc2ccc(C)cc2)s1 | inactive | –
38 | Cc1nnc(NC(=O)CCCOc2ccccc2)s1 | inactive | –
39 | CCCCN1CC(C)(C)[C@H](CC(=O)Nc2ccc(Br)cc2)C1=O | inactive | –
40 | COC(=O)c1ccc(NCC(=O)c2ccccc2)cc1 | inactive | –
41 | O=C(CCCN1CCc2[nH]c3ccc(F)cc3c2C1)c1ccc(F)cc1 | 20.6 µM (active) | –
42 | O=C(OC12CC3CC(CC(C3)C1)C2)c1ccc(NCc2cc(O)ccc2O)cc1 | 23.1 µM (active) | –
43 | O=S1(=O)CC(N2CCSCC2)CN1Cc1cn(Cc2cccc(Cl)c2)nn1 (stereo not drawn) | inactive | –
44 | O=C(NNC(=O)c1ccc(Cl)nc1)c1ccc(Br)cc1 | inactive | –
45 | O=[N+]([O-])/C=C/c1ccc2c(ccn2Cc2ccccc2)c1 | 16.4 µM (active) | –
46 | CCN(CC)c1ccc(NC(=O)c2ccc(Cl)nc2)cc1 | 7.31 µM (active) | –
47 | O=C1NC[C@@H](CCCCN2CCN(CCc3ccc(O)cc3)C(=O)C2=O)N(CC2CCCCC2)C1=O | inactive | –
48 | O=C1CC(c2ccccc2)=NN1c1ccc([N+](=O)[O-])cc1 | 20.6 µM (active) | –
49 | Cc1cc2c3ccccc3[nH]c(=O)n2n1 | inactive | –
50 | O=C(NCc1ccc2c(c1)OCO2)c1cc(F)c(F)cc1Cl | inactive | –

Row | Compound | Potency | activity, negative = toxicity
51 | COc1ccc(C(O)c2nc(-c3ccc4c(c3)OCO4)cs2)cc1 (stereo not drawn) | inactive | –
52 | CCn1cc(CN2CCC(n3nccc3NC(=O)CCCc3ccccc3)CC2)c(C)n1 | inactive | –
53 | CCCNC(=O)C1(C)CCN(Cc2ccc(Cl)c(Cl)c2)C1 (stereo not drawn) | inactive | –
54 | O=C(Nc1cccc(-c2cscn2)c1)C1CCN(Cc2ccsc2)CC1 | inactive | –
55 | CCCCC(=O)NC(c1ccc(OC)c(OC)c1)c1ccc2cccnc2c1O (stereo not drawn) | 2.91 µM (active) | –
56 | O=[N+]([O-])c1ccc(CN2CC(N3CC=CC3)CS2(=O)=O)cc1 (stereo not drawn) | inactive | –
57 | Cc1cc(Nc2ccc(C)c(C)c2)n2ncnc2n1 | inactive | –
58 | CCC(=O)Nc1ccc2nc(C)n(Cc3ccccc3Cl)c(=O)c2c1 | inactive | –
59 | Cc1cc2nc(-c3ccc(F)cc3)c(Cc3ccsc3)n2c(C)c1Br | inactive | –
60 | COc1cccc(-n2c(SCC(=O)NC3CCCCC3)nc3n[nH]c(C)c3c2=N)c1 | 18.4 µM (active) | –
61 | O=C(CN1CCCCC1)N1c2ccccc2Sc2ccc(C(F)(F)F)cc21 | inactive | –
62 | CCCCCCN1CCN(C2CN(Cc3cn(CCCCCC)nn3)S(=O)(=O)C2)CC1 (stereo not drawn) | inactive | –
63 | O=C(Nc1ccc(Cl)cc1)c1csc([C@H]2C[C@H](O)[C@@H](CO)O2)n1 | inactive | –
64 | CCOC(=O)C1=CC[C@@H](c2ccccc2)N(S(=O)(=O)c2ccc(C)cc2)[C@H]1c1ccc(CC)cc1 | inactive | –
65 | C=CCOc1ccccc1/C=N/NC(=O)Cc1ccccc1 | inactive | –
66 | CNC[C@H]1OCc2cnnn2CCCC(=O)N([C@H](C)CO)C[C@@H]1C | inactive | –
67 | CCOc1cc(NC(=O)c2ccccc2C(=O)O)c(OCC)cc1NC(=O)c1ccccc1F | inactive | –
68 | CC(=O)Nc1ccc(SCC(=O)NC(=O)c2ccc(Cl)cc2)cc1 | inactive | –
69 | CCN(CC)CCCSc1nc2ccccc2s1 | inactive | –
70 | CCC(=O)N1CCC(C)(C(=O)Nc2cc(OC)c(OC)c(OC)c2)C1 (stereo not drawn) | inactive | –
71 | COc1ccc(CCNC(=O)Nc2ccc3c(c2)c(=O)n(C)n3C)cc1OC | inactive | –
72 | CCOC(=O)COc1nc(C)cc(C(F)(F)F)c1C#N | inactive | –
73 | N#Cc1cccc(NC(=O)c2cc(C3CCCCN3C(=O)CCc3ccccc3)on2)c1 (stereo not drawn) | inactive | –
74 | CCCS(=O)(=O)NC(=O)C1(C)CCCN(C(=O)c2cccs2)C1 (stereo not drawn) | inactive | –
75 | CCCCc1c(-c2ccc(Br)cc2)ncn1CCc1ccccc1OC | 7.31 µM (active) | –

Row | Compound | Potency | activity, negative = toxicity
76 | CC(=O)NN=C(C)c1ccc(NC(=O)C2CC2)cc1 | inactive | –
77 | COc1ccc(-c2nnc(-c3ccc4ccccc4c3)o2)cc1 | inactive | –
78 | O=C(NC1CCCC1)C1c2ccccc2OCC(=O)N1Cc1ccccc1 (stereo not drawn) | inactive | –
79 | CC(=O)N/N=C(\C)c1ccc(Br)cc1Br | inactive | –
80 | CCN1/C(=C/c2ccc3ccc(C)cc3[n+]2CC)Sc2ccccc21 | 20.6 µM (active) | –
81 | C/C(=N/NC(=O)CCc1ccccc1)c1ccco1 | inactive | –
82 | CNC(=O)C[C@H]1C(=O)N(Cc2ccccc2)C[C@@H]1CSC | inactive | –
83 | O=CNc1cc(-c2ccc(C(=O)N3CCOCC3)cc2)cn2c(-c3ccc(F)cc3)cnc12 | 13 µM (active) | –
84 | C[C@@H](NC(=O)OC(C)(C)C)c1nnc(S(=O)(=O)Cc2ccccc2)o1 | 18.4 µM (active) | –
85 | NS(=O)(=O)c1ccc(CCNS(=O)(=O)c2cccc3cccnc23)cc1 | inactive | –
86 | Cc1cc(OCC(=O)Nc2nccs2)c2c(C)c(C)c(=O)oc2c1 | inactive | –
87 | COc1ccc(N2c3ccccc3CN(Cc3ccccc3)[C@@H](C)[C@H]2Cc2ccc(-c3ccccc3)cc2)cc1 | inactive | –
88 | Nc1ncnc2c1ncn2[C@@H]1O[C@H](C(=O)NS(=O)(=O)c2c(Cl)nc3sccn23)[C@@H](O)[C@H]1O | inactive | –
89 | O=C(NC1CCCC1)C1c2ccccc2OCC(=O)N1CC(F)(F)F (stereo not drawn) | inactive | –
90 | CCOc1ccc(NC(=O)CSc2nnc3c(n2)[nH]c2ccc(S(=O)(=O)N4CCOCC4)cc23)cc1 | inactive | –
91 | O=C(CSc1ccc(Cl)cc1)NC1CC1 | inactive | –
92 | Cc1cc(S(=O)(=O)Nc2ccc(C(=O)NCC(c3ccco3)N3CCCC3)cc2)ccc1F (stereo not drawn) | inactive | –
93 | Cc1[nH]c(=O)c(C(=O)/C=C/c2ccccc2)c2c1CCCC2 | 3.98 µM (active) | –
94 | CCOC(=O)c1c(C)[nH]c2c1-c1ccccc1C(=O)C2=O | 2.91 µM (active) | –
95 | CC(=O)NC(c1ccccc1)c1nc(-c2cccc(C(C)C)c2)cs1 (stereo not drawn) | inactive | –
96 | O=C(NNC(=O)C1CCCC1)c1ccc(F)cc1 | inactive | –
97 | COc1ccccc1CC1(C)C(=O)Nc2ccc(OC(F)(F)F)cc21 (stereo not drawn) | inactive | –
98 | CC1(C(=O)O)CCCN(C(=O)/C=C/c2ccccc2)C1 (stereo not drawn) | inactive | –

Source: PubChem BioAssay AID686971 (National Center for Advancing Translational Sciences (NCATS), 2013)
